# Screening results deposited in PubChem by National Center for Advancing Translational Sciences (NCATS).
# DT40 TDP1 no CPT = qHTS for Inhibitors of human tyrosyl-DNA phosphodiesterase 1 (TDP1): qHTS in cells in absence of CPT; DT40 Tdp1-/- hTDP1 cells, no CPT, ATP luminescence, 48 h; Potency, µM (series often up to 46.2 µM), for the others: at the highest dose activity change, negative = growth inhibition, most hits filed as inhibitors; hit rate 15% among 420,000; AID 686978, 2013; further: potency means the concentration at half of the fitted maximal effect; nearly all actives have a fitted effect of over 55% in size
#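 Cells were dispensed at 400 per well, compounds added by pin tool, plates incubated ≥48 hr at 37 °C, then CellTiter-Glo added for 30 min at room temperature before luminescence reading. Line: DT40 Tdp1-/- complemented with hTDP1; camptothecin omitted.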
# ELG1 repair inh = qHTS screen for small molecules that inhibit ELG1-dependent DNA repair in human embryonic kidney (HEK293T) cells expressing luciferase-tagged ELG1; HEK293T ELG1-luciferase reporter, luminescence, 16 h; DNA damage induced by 5-fluorouridine; Potency, µM (doses to about 46.1 µM), inactives show top-dose activity change, negative = inhibition, hits mostly inhibitors; hit rate 2.3% among 330,000; AID 504467, 2011; further: potency means the concentration at half of the fitted maximal effect; nearly all actives have a fitted effect of over 55% in size
#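 Overnight (16 hr) co-exposure of 2,000 cells/well to 5-fluorouridine and compound at 37 °C preceded detection. Luciferase was quantified via ONE-Glo luminescence; loss of signal denotes inhibition.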
# TDP1 cell CPT = qHTS for Inhibitors of human tyrosyl-DNA phosphodiesterase 1 (TDP1): qHTS in cells in presence of CPT | chicken DT40 Tdp1-/-;hTDP1 cells + 20 nM CPT, ATP luminescence, 48 h | Potency, µM (doses to about 46.2 µM), inactives show at the highest dose activity change, negative = growth inhibition, actives largely listed as inhibitors | hit rate 12% among 420,000 | AID 686979, 2013; further: potency means the concentration at half of the fitted maximal effect; nearly all actives have a fitted effect of over 55% in size
#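 Cell growth measured by CellTiter-Glo luminescence after a minimum 48 h, 37 C compound exposure with 20 nM CPT in Tdp1-knockout DT40 cells stably expressing hTDP1, seeded 400/well; qHTS titration format.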
# IL1B secr inh = qHTS for Inhibitors of Inflammasome Signaling: IL-1-beta AlphaLISA Primary Screen. AID 743279, 2014. hit rate 4.7% among 360,000. THP-1 LPS/ATP IL-1B secretion, AlphaLISA, 16 h; stronger effect = lower value. activity change, % at 57.5 µM; in the data active means activity change below about -50%; inconclusive means mostly about -30% to -49%
#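 Secreted IL-1B measured by AlphaLISA bead assay after 16 h compound exposure of THP-1 cells; compounds (final up to 57.5 uM) added 1 h before LPS (250 ng/mL) and ATP (1.25 mM) stimulation; lower signal means less secretion.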
# TDP1 inh = qHTS Assay for Inhibitors of Tyrosyl-DNA Phosphodiesterase (TDP1). Potency, µM (doses to about 130 µM), without a hit: at the highest dose activity change, negative = inhibition, usual class: inhibitors. hit rate 0.28% among 350,000. AID 485290, 2010. recombinant TDP1, AlphaScreen DNA substrate cleavage. Tyrosyl-DNA phosphodiesterase 1 (Homo sapiens), Q9NUW8; further: potency means the concentration at half of the fitted maximal effect; nearly all actives have a fitted effect of over 40% in size
# Target sequence (Q9NUW8 whole entry, looked up): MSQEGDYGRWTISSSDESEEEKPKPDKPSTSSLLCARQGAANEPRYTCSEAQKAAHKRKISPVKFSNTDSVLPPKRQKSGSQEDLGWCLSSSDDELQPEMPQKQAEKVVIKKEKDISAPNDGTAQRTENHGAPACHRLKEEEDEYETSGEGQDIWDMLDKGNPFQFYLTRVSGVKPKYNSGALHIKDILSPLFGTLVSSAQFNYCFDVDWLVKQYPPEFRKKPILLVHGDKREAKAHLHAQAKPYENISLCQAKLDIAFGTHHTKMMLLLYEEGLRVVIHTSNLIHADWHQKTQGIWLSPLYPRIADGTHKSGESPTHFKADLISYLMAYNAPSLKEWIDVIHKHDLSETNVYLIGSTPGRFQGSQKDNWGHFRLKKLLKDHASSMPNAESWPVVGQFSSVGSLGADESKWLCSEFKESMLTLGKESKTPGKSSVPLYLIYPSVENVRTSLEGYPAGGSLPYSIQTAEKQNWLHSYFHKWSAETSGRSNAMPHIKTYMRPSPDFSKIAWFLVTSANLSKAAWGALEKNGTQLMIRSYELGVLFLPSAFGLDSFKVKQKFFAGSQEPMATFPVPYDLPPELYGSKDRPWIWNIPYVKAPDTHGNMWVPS
#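 Enzyme-compound mixtures sat 15 min at room temperature, followed by a 5 min reaction with 15 nM final substrate and 10 min with AlphaScreen beads. Recombinant human Tdp1 was used at 1 nM final.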
# Giardia kill = Small Molecules that selectively kill Giardia lamblia: qHTS | activity change, % at 7.66 µM, hits read low | Giardia lamblia trophozoite viability | AID 540267, 2011 | hit rate 0.15% among 340,000; in the data active means activity change below about -80%; inconclusive means between about -30% and that limit;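 further: parasites exposed to compound for two days anaerobically before the ATP read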
#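 Media and compound were dispensed first, then trophozoites at 100 cells/well; plates sat 48 hrs at 37 deg C without oxygen before ATP luminescence reagent was added and read after 15-30 min at room temperature.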
# * hit, by the source's call; ? = inconclusive; · = not tested or not shown; [ ] = remark or other dose. Most compounds without a hit are left out; they make up all but 19% or so of the library. Unless noted, the call rests on the fitted dose curve; in most records, active means well fitted curve in the direction sought with a large enough effect; inconclusive means small, poorly fitted or top-dose-only effect, or another doubt; inactive means no such curve, though single readings can be large; an effect the other way counts as inactive or inconclusive. On the % scale 0 is the no-effect control and ±100 the full control effect.
SMILES,DT40 TDP1 no CPT,ELG1 repair inh,TDP1 cell CPT,IL1B secr inh,TDP1 inh,Giardia kill
CCCCc1nc(Cl)c(C#N)c2c1CCCC2,-29.3%,-13.0%,-21.3%,6.1,-0.6%,-2.2
O=C(CSc1ccccn1)Nc1ccc2c(c1)OCCO2,-27.1%,?,14.7%,-7.9,1.3%,3.0
CCOC(=O)c1ccc(Nc2nc(-c3cccnc3)nc3ccccc23)cc1,9.2µM*,?,16.4µM*,-21.4,-1.9%,-3.9
COc1ccc(-c2cc(=O)oc3c4c(ccc23)OCN(Cc2ccccc2)C4)cc1,?,·,18.4µM*,·,3.7%,·
COc1ccc(C2CC(c3ccccc3)=NN2c2ccc(S(N)(=O)=O)cc2)cc1 (stereo not given),?,-5.8%,-13.3%,?,·,2.3
CSc1ccc(CCNc2ncnc3onc(-c4ccc(Cl)cc4)c23)cc1,10.3µM*,·,16.4µM*,·,-1.1%,·
COc1ccc(NC(=O)N2CCC(CN3CCCC3)CC2)c(OC)c1,2.6%,·,0.0%,·,-3.7%,·
COc1ccc(-c2nc3ccc(C)cn3c2Cc2cccc(Cl)c2)cc1OC,18.4µM*,·,?,-0.1,·,·
Cc1ccc(C)c(NC(=O)CN2C(=O)c3ccccc3C2=O)c1,-8.6%,·,11.5%,·,·,-6.1
N/C(=N\OC(=O)c1cc([N+](=O)[O-])ccc1Cl)c1ccccn1,18.4µM*,?,?,-95.7*,·,-14.9
CCOc1ccccc1N1CC(c2nc3ccccc3n2CCCOc2ccc(OC)cc2)CC1=O (stereo not given),8.4%,·,0.0%,·,7.6%,·
CC#CCOC(=O)c1c(C)nc2sc3c(c2c1N)CC[C@@H](O)C3,10.6µM*,·,-58.7%,·,-13.6%[56.1 µM],·
COc1cc(NC(=O)Cc2ccc(S(=O)(=O)N3CCOCC3)s2)c(OC)cc1Cl,20.6µM*,?,?,11.8,-9.5%[0.505 µM],29.4
CC(C)C[C@H](NC(=O)c1nc[nH]c1C(=O)N[C@@H](CCCCN)C(=O)OC(C)(C)C)C(=O)OC(C)(C)C,?,12.9%,?,-7.9,0.3%,-4.7
CC(C)Oc1ccc(S(=O)(=O)N2CCOCC2)cc1NC(=O)Cc1ccsc1,?,?,20.6µM*,-6.8,1.6%,-27.0
Cc1cc(F)ccc1NC(=O)CCn1nc(C)c(S(=O)(=O)N2CCCCC2)c1C,-7.3%,·,5.7%,·,1.2%,·
Cc1ccccc1OCCCCn1c(C2CC(=O)N(c3ccccc3Cl)C2)nc2ccccc21 (stereo not given),-18.0%,·,?,·,7.6%,·
CCC1CN(S(=O)(=O)c2cc(-c3onc(C)c3C)ccc2C)c2cc(Cl)ccc2O1 (stereo not given),14.6µM*,·,14.6µM*,·,0.0%,·
O=C(CSc1ncnc2c1cnn2-c1ccccc1)NC1CCCC1,23.1µM*,?,18.4µM*,-8.6,·,6.9
COc1ccc(CNC(=O)c2cc3c(=O)n4cccc(C)c4nc3n(CC3CCCO3)c2=N)cc1 (stereo not given),?,-3.5%,?,20.1,3.8%,-14.9
OCCSc1nc(-c2ccccc2)nc2ccc(F)cc12,?,?,?,-3.6,0.0%,?
Cc1cc(C)c(CNC(=O)c2cc(C3CC3)nc3c2cnn3C(C)C)c(=O)[nH]1,?,-15.4%,?,-12.1,2.2%,2.4
COc1ccc(Cc2nnc(SCc3ccc([N+](=O)[O-])cc3)o2)cc1,?,23.1µM*,?,?,2.7%,-7.2
COc1ccc(-c2ccnc(-n3ncc(C(=O)NCc4ccon4)c3C3CC3)n2)cc1F,23.1µM*,·,?,·,·,·
COc1ccc(CN2COc3ccc4c(-c5ccccc5)cc(=O)oc4c3C2)cc1OC,?,·,?,·,3.7%,·
SMILES,DT40 TDP1 no CPT,ELG1 repair inh,TDP1 cell CPT,IL1B secr inh,TDP1 inh,Giardia kill
COC(=O)c1cc(O)cc(OC)c1Oc1cc(C)cc(O)c1C(=O)O,1.03µM*,?,1.16µM*,?,·,7.1
O=C(Nc1ccc(-c2ccc3nncn3n2)cc1)c1ccc(Br)o1,?,-4.2%,-12.1%,14.1,79.4µM*,-17.6
O=C(CN1CCCCC1)Nc1ccc(S(=O)(=O)c2ccc(NC(=O)CN3CCCCC3)cc2)cc1,13µM*,·,16.4µM*,10.6,·,-11.6
CN1CCN(c2c(/C=N/O)c3ccccc3n2C)CC1,-24.8%,0.8%,6.3%,-16.5,·,-10.7
COc1cc(OC)c(NC(=O)C2CCN(S(=O)(=O)c3c(C)noc3/C=C/c3c(C)cc(C)cc3C)CC2)cc1Cl,-18.7%,·,-2.7%,·,-1.8%,·
Cc1cc(C)c2c(c1)-c1c(ssc1=S)C(C)(C)N2C(=O)CSc1nncn1C,23.1µM*,?,25.9µM*,-10.9,9.1%,-1.2
COc1ccc(CCNC(=O)c2ccccc2NC(=O)CN2CCN(c3ccccc3O)CC2)cc1,10.3µM*,5.17µM*,?,-28.8,3.1%,4.7
COc1cc(CN(C(=O)Nc2ccccc2)c2ccccn2)cc(OC)c1OC,?,·,-25.9%,·,-1.6%,·
CCOC(=O)c1c(C)n(C)c2ccc(OCC(O)CN3CCN(C)CC3)cc12 (stereo not given),-9.9%,-0.3%,-3.7%,-20.1,7.4%,-7.4
CCc1ccccc1Nc1nn2c(=O)c3ccc(C(=O)Nc4ccc(OC)cc4)cc3nc2s1,13µM*,·,20.6µM*,·,5.6%,·
CCOC(=O)C1CCN(S(=O)(=O)c2cc(-c3cc(C)no3)ccc2OC)CC1,-20.7%,·,-25.9%,·,-2.6%,·
CCN1CCN(Cc2ccc(NC(=O)c3ccc(C)c(NC(=O)c4csc(-c5ccncc5)n4)c3)cc2C(F)(F)F)CC1,23.1µM*,?,16.4µM*,0.0,2.4%,-4.4
Cc1c(N(C)S(=O)(=O)c2cccc(C(=O)NC(C)C)c2)c(=O)n(-c2ccccc2)n1C,-12.4%,4.7%,-20.2%,13.9,0.2%,-30.0
O=C1C(=O)C(Cl)=C(Cl)C(Cl)=C1Cl,7.5%,·,-13.5%,-27.7,·,·
CCOC(=O)c1c(NC(C)=O)sc2c1CCC(C=O)=C2Sc1ccccc1,6.51µM*,?,6.51µM*,-99.9*,7.6%,-6.7
CCC/C(C#CCCN1C(=O)c2ccccc2C1=O)=C1/c2ccccc2C(=O)N1c1ccccc1,?,?,18.4µM*,-22.8,1.1%,7.5
CCCCCC(=O)Nc1nc2ccccc2[nH]1,8.2µM*,?,9.2µM*,12.8,1.1%,-8.4
